The sample as a whole holds a higher share of hits than the screen did.
ST2 IL33 inh: inhibitors of human ST2 (IL1RL1) binding to IL-33; inhibition, % for hits at 17 µM; Q01638; AlphaLISA ST2-Fc/biotin-IL-33 interaction, 1 h; AID 1259354; actives 2.3% (n = 78,000); in the data active = inhibition above about 30%
Target sequence (Q01638 whole entry, looked up): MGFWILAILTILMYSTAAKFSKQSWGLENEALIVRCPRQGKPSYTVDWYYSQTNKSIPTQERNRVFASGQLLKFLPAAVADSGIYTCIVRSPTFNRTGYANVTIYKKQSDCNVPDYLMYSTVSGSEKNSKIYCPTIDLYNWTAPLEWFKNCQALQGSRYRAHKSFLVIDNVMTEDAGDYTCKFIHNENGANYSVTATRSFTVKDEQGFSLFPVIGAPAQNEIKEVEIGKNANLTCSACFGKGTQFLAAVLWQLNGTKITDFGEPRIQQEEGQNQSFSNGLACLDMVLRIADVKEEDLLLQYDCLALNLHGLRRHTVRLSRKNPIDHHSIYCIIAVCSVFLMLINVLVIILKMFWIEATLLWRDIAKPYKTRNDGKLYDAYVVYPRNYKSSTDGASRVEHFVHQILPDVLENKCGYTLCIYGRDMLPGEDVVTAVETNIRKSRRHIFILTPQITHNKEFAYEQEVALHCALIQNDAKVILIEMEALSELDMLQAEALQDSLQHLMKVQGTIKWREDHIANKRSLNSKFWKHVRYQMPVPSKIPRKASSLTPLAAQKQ
Of the large screens only hits and unclear results are named; the others gave an inactive call.

C#C[C@@](O)(c1ccccc1)c1ccc(OC)cc1	none
COc1cc(NC(=O)CC2CCCCC2)c(OC)cc1Cl	none
O=C(O)CCC(=O)N1CCc2cc(S(=O)(=O)NCCC3=CCCCC3)ccc21	none
O=C(CN1CCN(Cc2ccc(Cl)cc2)S1(=O)=O)Nc1ccc2c(c1)OCO2	none
O=C(Cc1ccccc1)Nc1ccc(N2CCCC2)cc1	ST2 IL33 inh 59%
CCCOc1ccc(C(O)=C2C(=O)C(=O)N(c3nccs3)C2c2cccs2)cc1 (configuration not stated)	none
CC1=NN(c2cccc(Cl)c2)C(=O)/C1=C\c1ccco1	ST2 IL33 inh 44%
CC(C)NC(=O)COc1ccc2c(c1)C(=O)CC1(CCCCC1)O2	none
Cc1cccc(C2=N/C(=C\c3sccc3C)C(=O)O2)c1	ST2 IL33 inh 37%
O=C(Nc1cccc(S(=O)(=O)c2cccc(NC(=O)c3ccco3)c2)c1)c1ccco1	none
O=C(CN1C(=O)COc2ccc(S(=O)(=O)N3CCCC3)cc21)NCc1cccnc1	none
CN(C)c1nc2c(c(=O)[nH]c(=O)n2C)n1Cc1ccc(Cl)cc1	none
C=CCNC(=O)C(CC)c1ccccc1 (configuration not stated)	none
Cc1ccc(N2C(=O)CC(Sc3nc4ccccc4o3)C2=O)cc1 (configuration not stated)	none
Cc1ccc(-c2ccc(/C=C3/NC(=O)NC3=O)o2)cc1[N+](=O)[O-]	ST2 IL33 inh 41%
O=C1NC(=Nc2cccc(Br)c2)SC1(CO)CO	none
COc1ccc(-c2nnc(N)o2)cc1	none
FC(F)(F)C1CN(c2ccc(-c3ccccc3)nn2)CCO1 (configuration not stated)	ST2 IL33 inh 96%
CC(=O)Nc1ccc(NC(=O)c2ccc(C(=O)N(C(C)C)C(C)C)cc2)cc1	none
Cn1c(=O)c2nc3ccc(N)cc3nc2n(C)c1=O	none
NC(=NS(=O)(=O)c1cccs1)c1ccccc1	none
N=c1c2c(-c3ccccc3)c(-c3ccccc3)oc2ncn1CCCO	none
O=C1c2ccccc2C(=O)N1c1cccc(-c2csc(=Nc3ccccc3)n2CCO)c1	ST2 IL33 inh 48%
CCOC(=O)CCSc1nc(C)c2cc(C)ccc2n1	none
CCC(c1ccccc1)c1nc(-c2cccc([N+](=O)[O-])c2)no1 (configuration not stated)	ST2 IL33 inh 30%
O=C(c1cc2cc(F)ccc2[nH]1)N1CCOC(CCc2ccccc2)C1 (configuration not stated)	none
COc1ccc(N2C(=O)CC(Sc3ccccc3C(=O)O)C2=O)cc1 (configuration not stated)	none
CC1(C)CC(=O)C=C(C(=O)Nc2ccccc2C(=O)N2CCCCCC2)O1	none
Cc1ccccc1CC1SC(=Nc2ccccc2)NC1=O (configuration not stated)	none
O=C1NC(=Nc2ccc(O)cc2)S/C1=C\c1cccc(O)c1	none
CC1CCc2c(sc(NC(=O)C(C)Oc3ccc(Cl)cc3Cl)c2C(N)=O)C1 (configuration not stated)	none
O=[N+]([O-])c1ccc(C2CNC(c3ccccc3)O2)cc1 (configuration not stated)	none
O=C(CCc1cccs1)NC1CCCc2c1cnn2-c1ccccn1 (configuration not stated)	none
Cc1cccc(C2=N/C(=C\c3c(F)cccc3Cl)C(=O)O2)c1	none
CCOc1ccc2nc(N=Cc3nc(-c4ccc(Br)cc4)oc3O)sc2c1	none
N#CC1=C(N)Oc2cc(O)c(Cl)cc2C1c1ccc(F)cc1 (configuration not stated)	none
Cc1ccc(C)c(-c2csc(Nc3ccc(F)cc3)n2)c1	none
O=C(CNS(=O)(=O)c1ccc(Br)s1)NCc1ccccn1	none
Cc1ccccc1C(C(=O)NCc1c(C)noc1C)N(C)C (configuration not stated)	none
O=C1N=c2ccc(Br)cc2=C1c1sc(Nc2cccc(C(F)(F)F)c2)nc1O	none
COc1cc(/C=C2/C(=O)N(c3ccc(Cl)c(Cl)c3)N=C2C)ccc1OCC#N	none
O=c1[nH]c(/C=C/c2ccccc2)nc2sc3c(c12)CCCC3	none
O=C(NCCc1csc(-c2cccnc2)n1)c1cnn2c1CCCC2	none
O=C1NN(c2cccc(Br)c2)C(=O)/C1=C\c1ccc2c(c1)OCO2	none
Cc1cc(Br)c2c(c1)=C(c1sc(Nc3ccccc3Cl)nc1O)C(=O)N=2	none
Cc1ccccc1C(=O)N1CCN(c2ccc([N+](=O)[O-])c(NCCc3ccccc3)c2)CC1	none
Cc1cc(C)n(C(=O)c2ccccc2Br)n1	none
CCOc1c(Nc2ccccc2CC)c(=O)c1=O	none
CC1=C[C@@H](CNC(=O)c2ccncc2)[C@H](C(C)C)C[C@H]1CC(=O)NCc1ccc(C#N)cc1	none
OCC1CCCN(Cc2ccc3c(c2)Cc2ccccc2-3)C1 (configuration not stated)	ST2 IL33 inh 98.0%
COCc1cc(C)n(CC(=O)c2ccccc2)c(=O)c1C#N	none
Cc1cccc(/C=C2\N=C(c3ccc4c(c3)OCO4)OC2=O)c1	none
COc1ccc(NC(=O)CCC2CCCN(CC3=Cc4cccc(OC)c4OC3)C2)c(C)c1 (configuration not stated)	none
Cc1ccccc1-c1nc2cc(NC(=O)c3ccc4c(c3)OCCO4)ccc2o1	none
CCN(CC)c1ccc(NC(=O)c2cnccn2)cc1	ST2 IL33 inh 56%
N#Cc1c(-n2ncnc2-c2cccs2)sc2c1CCCCC2	ST2 IL33 inh 44%
Cc1cccc(C2=N/C(=C\c3cccc(C(F)(F)F)c3)C(=O)O2)c1	ST2 IL33 inh 32%
NC(=O)CSc1nc2c([nH]c3ccccc32)c(=O)n1-c1ccccc1	none
Cc1ccccc1NC(=O)c1cccc(Br)c1	none
O=C(O)CCC(=O)Nc1nnc(C2CC2)s1	none
O=C(Nc1cccc(-c2nc3ncccc3o2)c1)c1ccc(OCc2ccccc2)cc1	ST2 IL33 inh 33%
Cc1cccc(Nc2nc(O)c(C3=c4cc(Br)ccc4=NC3=O)s2)c1C	ST2 IL33 inh 42%
Cc1nc(CC(=O)N(C)Cc2nnc(-c3ccccc3)o2)cs1	none
CCCOc1ccc(OCCSc2nc3ncnc(N)c3[nH]2)cc1	none
O=C(CSc1nnc2c(n1)[nH]c1ccccc12)c1ccc(Cl)cc1	ST2 IL33 inh 32.0%
Cc1nc(CN(C)Cc2nc3ccccc3n2CC(C)C)no1	none
COc1cc(OC)c(OC)cc1CN1CCN(c2ccccn2)CC1	none
O=c1c2sccc2n(Cc2ccc([N+](=O)[O-])cc2)c(=O)n1-c1cc(F)ccc1F	none
COc1ccc(C(=O)N2CCCCC2)cc1[N+](=O)[O-]	none
Cc1ccc(-c2ccc(C=C3C(=O)OC(C)(C(C)(C)C)OC3=O)o2)cc1[N+](=O)[O-] (configuration not stated)	none
CCOC(=O)c1nn(C)c2c1CN(C(=O)c1cc(-c3ccc(C)s3)[nH]n1)CC2	none
NC(CO)C(O)c1ccc([N+](=O)[O-])cc1 (configuration not stated)	none
Cc1ccc(C(=O)Nc2ccc(N3CCCC3)cc2)cc1Cl	ST2 IL33 inh 53%
N#C/C(=C\c1ccc(-c2ccccc2)o1)C(=O)Nc1cccc2ncccc12	ST2 IL33 inh 40%
COCCCn1c(SCC(=O)N2CC(C)CC(C)C2)nc2c(sc3ccccc32)c1=O (configuration not stated)	none
COc1ccc(/C=C(/NC(=O)c2ccco2)C(=O)Nc2ccc(OC)cc2)cc1	none
O=[N+]([O-])c1cccc(-c2noc(-c3ccc(I)cc3)n2)c1	none

High-throughput results (PubChem BioAssay)
